# This is part of a sample that, as a whole, favours compounds with a hit. Of some 83,000 tested, about 20% had one in any assay.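 The endpoint reported here, percent growth, reads 100 for growth as untreated, 0 for no net growth and -100 for all cells dead.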 Values without a mark were called inactive. Calls of active or inactive are those of the source. The calls were made as follows: active = growth percent below 10; inactive = the rest.
# Assays:
# Test in all cases: NCI-60 one-dose screen, 48 h (100 = growth as untreated, 0 = no growth, -100 = all killed)
# [1] = tested on: BT-549 breast; details: 10 µM unless noted
# [2] = tested on: MDA-MB-435 melanoma; details: 10 µM unless noted
# [3] = tested on: SW-620 colon; details: 10 µM unless noted
# [4] = tested on: MCF7 breast; details: 10 µM
# [5] = tested on: HCT-116 colon; details: 10 µM unless noted
# [6] = tested on: HCC-2998 colon; details: 10 µM unless noted
# [7] = tested on: KM12 colon; details: 10 µM unless noted
SMILES,growth [1],growth [2],growth [3],growth [4],growth [5],growth [6],growth [7]
CCCCN1CCN(c2ccc3nc(-c4ccc5nc(-c6ccc(OC)c(OC)c6)[nH]c5c4)[nH]c3c2)CC1,-59% (active),-64.5% (active),-50.8% (active),-67.2% (active),-80.2% (active),-70.2% (active),-53.5% (active)
O=C1Nc2ccccc2/C1=C/c1cccs1,88.5%,104%,98.3%,60.8%,99.9%,91.4%,77.1%
CN1CCN(Cc2ccc(C(=O)Nc3cncc(C#Cc4cnc(N)c5ccccc45)c3)cc2C(F)(F)F)CC1,72%,-89.2% (active),-66.3% (active),-68.3% (active),-84.5% (active),-52.6% (active),-70.4% (active)
COc1cc(/C=C/C(=O)c2ccc(Cl)cc2)cc(CN2CCCCC2)c1O,91.2%,74%,88.6%,48.1%,82.1%,95.5%,72.6%
CCOC(=O)c1cc2c(n1Cc1cc(OC)cc(OC)c1)-c1oncc1CCC2,25.2%,-24.9% (active),24.7%,12.5%,15.1%,19.3%,19.1%
CCCN1C(=O)N(CCC)C2C1NN=c1s/c(=C3\C(=O)N(C(C)C)c4ccccc43)c(=O)n12 (stereo unspecified),47.7%,-7.13% (active),35.9%,15.4%,20%,65.3%,26.9%
O=C(c1nc2ccccc2[nH]1)C1C(c2ccc([N+](=O)[O-])cc2)C2CC3CCCCC3N2[C@@]12C(=O)Nc1cc(Cl)ccc12 (stereo partly specified),46.9%,23%,31.6%,7.25% (active),17.9%,31.6%,29.1%
Cc1cccc2c(=O)c3c(sc12)c(N1CCNCC1)nc1ccccc13,80%,62.5%,27.6%,26.7%,26.9%,47.5%,51.3%
CC(=O)c1ccc2oc(=O)n(Cc3ccc(C#N)cc3)c(=O)c2c1,102%,99.3%,100%,98.9%,110%,102%,102%
CN(C)CCNc1cc(-c2ccccc2)nc2ccccc12,-77.8% (active),-55.1% (active),-79.8% (active),-24.6% (active),-71.4% (active),-81.4% (active),-23.8% (active)
COc1cc(/C=C/C(=O)N2c3ccccc3CC2C)c(OC)c2c1OCO2 (stereo unspecified),97.7%,85.8%,93.8%,91.6%,97.2%,100%,93.8%
Cn1c2c(c(=O)[nH]c1=O)NC1=C(C(=O)c3ccccc31)C1(C=C(O)c3ccccc31)N2 (stereo unspecified),180%,117%,123%,91%,96.5%,130%,104%
CCOC(=O)c1c(Cl)c2c(n1Cc1ccccc1)-c1oncc1CCC2,87.6%,-12.9% (active),39.5%,37.5%,50.3%,61.8%,53.1%
CCN(CC)CCCNc1ccnc2cc3ccccc3cc12,94.2%,87.3%,83%,81.7%,60.1%,78.7%,80.8%
COc1cc(C(=O)Nc2ccc(-c3nc4ccccc4[nH]3)cc2)cc(OC)c1OC,60.6%,-25.2% (active),14.7%,11.6%,24.1%,57.6%,33.8%
CC[C@H](C)[C@@H](C(=O)OC)n1cc(CNC(=O)[C@@H](Cc2ccccc2)NC(=O)OCc2ccccc2)nn1,106%,99.9%,102%,97%,102%,104%,103%
Cc1sc2ncnc(Sc3nc4ccccc4[nH]3)c2c1C,47.2%,-92.9% (active),-78.2% (active),-70.2% (active),-71.2% (active),-91.4% (active),-90.1% (active)
Cc1ccc(Nc2nc(N)c3ccccc3n2)cc1Cl,85.8%,92.1%,67.7%,68.7%,28.8%,51.6%,56%
CCCCCCCCCCCCCCn1cc(C2=C(c3coc4ccc(OC)cc34)C(=O)NC2=O)c2ccccc21,91.1%,97.6%,89.2%,88.5%,78%,104%,98%
Clc1ccc(-c2nnc(COc3ccc(C4=NNC(c5ccco5)C4)cc3)o2)cc1 (stereo unspecified),81.6%,93.1%,94.5%,17.3%,86.1%,82.3%,70.9%
Cc1ccc(S(=O)(=O)c2c(COC(=O)c3cccc(C)c3)c(-c3ccccc3)nn2C)cc1,57.1%,-33.7% (active),-37.2% (active),-49.2% (active),0.235% (active),60%,16.3%
O=C(Nc1ncc(Cc2cccc(C(F)(F)F)c2)s1)C1COc2ccccc2O1 (stereo unspecified),90.7%,59.1%,81%,81.8%,83.3%,98.5%,76%
Nc1ccc(C2c3ccccc3Oc3ccccc32)cc1,109%,104%,101%,104%,97.8%,117%,103%
NCCOc1ccccc1/C=C1\c2ccccc2-c2ccc([N+](=O)[O-])cc21,84.8%,-53.8% (active),-82.4% (active),-60.9% (active),-95.3% (active),-53.3% (active),-59.9% (active)

SMILES,growth [1],growth [2],growth [3],growth [4],growth [5],growth [6],growth [7]
O=C(Nc1ccc(N2CCNCC2)cc1)c1[nH]ncc1Nc1cc(C2CC2)ncn1,42.9%,50.6%,33.1%,37%,14.6%,46.3%,21.1%
Cn1cc([C@@H]2Nc3ccc4[nH]ncc4c3[C@H]3[C@H]4CCC(C4)[C@H]32)c(C(F)(F)F)n1,54.6%,-1.69% (active),23.5%,25%,27.6%,82.8%,36.5%
O=C(/C=C/c1ccc(C(F)(F)F)cc1)c1ccc(Nc2nc(NCCO)nc(Nc3ccc(Cl)cc3)n2)cc1,57.9%,47.7%,0.404% (active),-43.1% (active),-85.6% (active),-30.2% (active),-51.2% (active)
O=[N+]([O-])c1cc2c(ccc3occc32)o1,22%,-75.1% (active),27.6%,9.95% (active),7.94% (active),10.9%,28.6%
COc1ccc(CCN2C(=O)CCSC2=S)cc1,96.3%,4.04% (active),21.9%,16.2%,17.1%,106%,0.314% (active)
O=C(Nc1ccc(Cl)cc1)N1CCN(c2ccc3nncn3n2)CC1,43.4%,-81.4% (active),-88% (active),-53.4% (active),-83.4% (active),-33.6% (active),-40.8% (active)
FC(F)(F)c1cccc(CNC2CCN(CCc3ccccc3)CC2)c1,96.4%,43.6%,63%,74.9%,31.3%,19.5%,70.2%
CCOC(=O)c1cc2c(n1Cc1cccc(OC)c1)-c1oncc1CCC2,42.4%,-13.4% (active),23.6%,14.1%,25.2%,51.6%,27.1%
Oc1c(C(Nc2ccccn2)c2cccc(Oc3ccccc3)c2)ccc2cccnc12 (stereo unspecified),-74.5% (active),-90.1% (active),-88% (active),-83% (active),-85.3% (active),-84.5% (active),-89.9% (active)
CCN1C(=O)N(c2ccccc2)C2NN=c3s/c(=C4\C(=O)N(C(C)C)c5ccccc54)c(=O)n3C21 (stereo unspecified),12.7%,-21.2% (active),35.2%,20.6%,4.19% (active),33.4%,14.5%
CCOC(=O)c1sc(-c2ccc(OS(=O)(=O)c3cccs3)c(C=O)c2)nc1C,-7.24% (active),-15.1% (active),8.51% (active),-21.7% (active),2.95% (active),46.4%,0.602% (active)
CNCCNc1nc2ccccc2c2c(=O)c3cc(OC)ccc3sc12,76.1%,-86.1% (active),-78.3% (active),-56.9% (active),-82.3% (active),-68.7% (active),-75.7% (active)
COc1cc2cc3c(=O)n4c(cc5cc(OC)ncc54)c(=O)n3c2cn1,106%,110%,105%,95.4%,100%,106%,105%
Cc1ccc(OCCCCCCNCCO)c(C)c1,27.6%,15.2%,18.1%,9.1% (active),19.1%,-6.64% (active),15.1%
COc1ccc(OC)c(/C=C/C(=O)c2c(C)nc3ccccc3c2/C=C/c2ccccc2)c1,59%,46.4%,36.5%,19.8%,34.1%,93.6%,69.4%
O=C(CN1C(=O)/C(=C\c2ccc(Cl)cc2)SC1=S)Nc1ncc(Cc2ccc(Cl)cc2)s1,113%,110%,105%,94.8%,107%,106%,101%
C[C@@H](C(=O)NCCCC#Cc1cnc(Nc2ccc(C#N)cc2)nc1NC1CC1)N(C)C(=O)/C=C/CN(C)C,32.3%,24.5%,42.1%,17.3%,27.7%,64.5%,17.7%
FC(F)(F)c1cccc(Nc2nc(-c3ccccc3)nc3ncccc23)c1,60.8%,-79.4% (active),-53% (active),68.2%,28.5%,-68.3% (active),38.1%
CC1=C(C(=O)OCC2CCN(C(=O)OC(C)(C)C)CC2)[C@@H](c2cccc(C#N)c2)C2=C(CC(C)(C)CC2=O)N1,50.3%,41.4%,29.6%,30.5%,17.1%,75.6%,36%
COc1ccc(Nc2cc(C)nc(NCc3ccccc3)n2)cc1,97.6%,18.5%,15%,11.1%,15.4%,21.2%,5.56% (active)
C#CCn1cc(C=C2C(=O)N(C)C(=O)N(C)C2=O)c2cc(Cl)ccc21,116%,103%,99.5%,100%,109%,112%,104%
O=C(Nc1nc2c(s1)CCc1c-2c(Br)n(Cc2ccccc2)c1Br)c1ccccc1,52.8%,56.1%,69.2%,51.5%,69.9%,99.1%,65.5%
O=Nc1c(O)ccc2ccccc12.O=Nc1c(O)ccc2ccccc12.O=Nc1c([O-])ccc2ccccc12.[Fe+3],103%,109%,97.3%,89.2%,97.1%,113%,116%
O=C(Nc1ccc(-c2nc3cc4ccccc4cc3[nH]2)cc1)c1cccc(Br)c1,47.9%,30%,26.9%,27.5%,64.6%,33.1%,39.8%

# Reference: PubChem BioAssay (NCI)
